The full list was thinned out, with hits kept by preference.
Pf Dd2 growth – blocks in vitro growth of P. falciparum Dd2 | P. falciparum Dd2 growth, SYBR Green, 72 h | Potency, µM (titrated, usually from 28.9 µM), without a hit: top-dose activity, negative = inhibition, hits mostly inhibitors | 120,000 tested, 4.3% active | AID 1347417; active = well fitted inhibition curve with a large enough effect;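 note: plate controls were DMSO vehicle for no effect and reference drug for full effect; nearly all actives have a fitted effect of over 65% in size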
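Readout: SYBR Green fluorescence, 485 nm excitation, 535 nm emission, after ~16 h lysis at 37C. Before that, Dd2-infected red cells (2.5% hematocrit) grew 72 h with compound, 29 uM top final concentration.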
* marks the source's active call; other numbers are inactive results; i = inactive; [ ] = remark or other dose. Potency is the fitted concentration of half-maximal effect.

SMILES | Pf Dd2 growth
CCN1CCN(C(=O)c2cnc3cc(C)nn3c2)CC1 | -12.5%[44.1 µM]
O=C(Nc1ccc(F)c(Cl)c1)N(Cc1ccc2c(c1)OCO2)C1CCN(Cc2ccccc2)CC1 | 8.91µM*
COc1cc(OC)cc(C(=O)N2CCC3(CC2)NC(=O)N(c2ccc(F)cc2)N3)c1 | i
Cc1nnc(NC(=O)NC2CCN(Cc3ccccc3)CC2)s1 | -16.2%
CC1(C)[C@H](Cc2cc(CN3CCOCC3)on2)C[C@@H]1NC(=O)Nc1ccc(F)cc1 | i
Cc1cccc(C)c1NC(=O)CCCN1C(=O)CCn2nc(-c3cn(C)c4ccccc34)cc21 | 44.0%
O[C@]12CCNC[C@H]1CN(Cc1cccc(-c3ccccc3)c1)CC2 | 8.91µM*
CN(Cc1cccc(C(F)(F)F)c1)C(=O)C(C)(C)C | -1.3%[44.1 µM]
c1csc(-c2nc3nccc(-c4ccncc4)n3n2)c1 | -13.1%
CC1Cn2c(C(=O)NCc3ccccc3Cl)cc3cccc(c32)S1 (stereo not drawn) | i
O=S(=O)(c1cc(F)ccc1F)N1[C@H]2CC[C@@H]1c1cncnc1C2 | -13.9%
CSc1cccc(N2C(=O)N(Cc3ccc([N+](=O)[O-])cc3)c3ccccc3S2(=O)=O)c1 | i
Cc1ccc(C)c(OCC(=O)c2ccc3c(c2)N(CC(=O)NCC2CC2)C(=O)CO3)c1 | -17.7%
Cc1ccc(C(=O)Nc2cccc3cccnc23)cc1Cl | 4.1%
Cc1nc(C)c(-c2ccc(SCC(=O)Nc3ccc(F)c(F)c3)nn2)s1 | -20.5%
Cn1c(C(=O)NCc2cccnc2)cc2c1CCN(Cc1ccccc1)C2 | i
COc1ccc(CCNC(=O)C(CC(C)C)N2Cc3ccccc3C2=O)c(OC)c1OC (stereo not drawn) | i
CCOc1ccc(NC(=O)c2cc(C)nc3c2c(C)nn3-c2ccc(C)cc2)cc1 | 23.6%
CC1=Nc2cc(C(=O)N3CCCCC3)ccc2Sc2ccc(C)cc21 | i
CN(Cc1ccc(F)cc1)S(C)(=O)=O | 7.5%[44.1 µM]
CC[C@@H]1[C@@H](NC(=O)Cc2csc(C(C)=O)c2)[C@@H]2CCO[C@H]12 | -1.9%
CN(CC(O)COc1cccc(CNCCc2ccc(F)cc2)c1)C1CCCCC1 (stereo not drawn) | 3.98µM*
Cc1ccccc1CNC(=O)C1CCN(c2nnc(C)c3c(C)n(-c4ccccc4)nc23)CC1 | i
COc1ccc(C(=O)/C=C/c2cn(CC(O)CN3CCc4ccccc43)c3ccccc23)cc1OC (stereo not drawn) | 8.91µM*
CC(C)Oc1ccc(C(=O)NCC(c2ccc(N(C)C)cc2)N2CCCC2)cc1 (stereo not drawn) | 10µM*
SMILES | Pf Dd2 growth
CC(=O)Nc1ccc(NC(=O)C2CCN(c3cnccn3)CC2)cc1 | i
COCc1nc(C2CCCN(C(=O)COc3ccccc3)C2)no1 (stereo not drawn) | 0.3%
Cc1noc(C)c1-c1cc2cc(CO)oc2c(NCc2cccc(F)c2)n1 | i
O=C(Nc1ccc(C(F)(F)F)cc1)C(Cc1ccccc1)n1cccc1 (stereo not drawn) | 14.1µM*
C[S+](=O)([O-])N1Cc2ccccc2CC2(CCCN(CCc3ccccc3)C2)C1 (stereo not drawn) | -29.1%
CN1CC(=O)N(C2CCNC2)Cc2c(NCC3(O)CCCCC3)ncnc21 (stereo not drawn) | 0.6%
Cc1c(Cl)cccc1Nc1nn2c(=O)c3ccc(C(=O)NCCC4=CCCCC4)cc3nc2s1 | 3.98µM*
Cc1nc2c(c(C)nn2-c2ccccc2)c(C)c1CCC(=O)NCCc1ccccc1 | -23.1%
COc1ccc(CNC(=O)c2nc3nc(-c4ccccc4)c(Cl)cc3n2C)cc1OC | 8.5%[44.1 µM]
Cc1noc(-c2cccc(OC3CN(C(=O)Cc4ccccc4)C3)c2)n1 | 2.9%[5.79 µM]
Cc1nc2c(c(-c3ccc(O)cc3)n1)CN(Cc1ccc(C(F)(F)F)cc1)CCC2 | 0.891µM*
CCOCCc1nn2c(=O)cc(COC(=O)c3ccccc3NC(=O)C3CCCCC3)nc2s1 | i
COc1ccccc1-c1cc(C(=O)NCc2cccnc2)nn2cccc12 | -12.1%
O=C(NCc1cccc(F)c1)c1nc2c(o1)CCN(Cc1cc(F)ccc1F)CC2 | -10.2%[44.1 µM]
CC(=O)c1ccc(N2CCN(S(=O)(=O)c3c(C)nc4sc(C)cn4c3=O)CC2)cc1 | -9.3%
CCCN1C(=O)C(O)(CC(=O)c2ccc(OC)c(OC)c2)c2ccccc21 (stereo not drawn) | 8.6%
N#Cc1cccc(NC(=O)N2CCC3(CCCN(C4CCCC4)C3=O)C2)c1 (stereo not drawn) | -21.2%
COc1ccccc1CNC(=O)C(NS(=O)(=O)c1cccs1)C(C)C (stereo not drawn) | i
N#Cc1ccc(CN2CCCCCCNC(=O)CC2c2ccccc2)cc1 (stereo not drawn) | i
O=C(NC[C@H]1OC[C@@H](NCc2cccnc2)[C@@H]1O)N1CCOCC1 | -17.5%[44.1 µM]
COc1ccc(CN2CCCc3nc(C)nc(-c4ccc(O)cc4)c3C2)cc1 | -40.8%
CN1CCN(c2nc3c(S(=O)(=O)c4ccccc4)nnn3c3ccsc23)CC1 | 11.2%
CCCN1C(=O)c2[nH]nc(-c3ccccc3O)c2C1c1ccc(OCc2ccccc2)c(OC)c1 (stereo not drawn) | 10µM*
COC(=O)[C@@H]1Cc2ncn(Cc3ccc(Cl)cc3)c2CN1S(=O)(=O)c1cccs1 | -26.1%
COc1ccc(C2Cn3cnc(-c4nc(-c5ccc(SC)cc5)no4)c3CO2)cc1 (stereo not drawn) | i
SMILES | Pf Dd2 growth
CN1C[C@H](C(=O)Nc2ccncn2)C[C@H]1c1cccc(C(F)(F)F)c1 | -5.0%[44.1 µM]
COCc1cc(C)nc2c1C(=O)NC(c1ccc(Br)cc1)N2Cc1ccccc1 (stereo not drawn) | 10µM*
COc1ccccc1NC(=O)c1ccc2c(Cl)c3c(nc2c1)CCCC3 | 12.3%
CCCCCOc1ccc(C2c3c(oc4ccccc4c3=O)C(=O)N2c2nc(C)c(C)s2)cc1OCC (stereo not drawn) | 83.2%
c1cncc(-c2ccnc(NCCc3csc(-c4ccncc4)n3)n2)c1 | -6.7%
CN1c2cc(C(=O)Nc3cc(F)cc(F)c3)ccc2C(=O)N2CCCCCC21 (stereo not drawn) | 4.47µM*
CC(=O)Nc1ccc(CNC2(Cc3cc(CC(C)C)on3)COC2)cc1 | -2.7%[44.1 µM]
O=C(NCc1ccccn1)C1CCN(c2nccc(-c3cccnc3)n2)CC1 | -13.4%
COc1ccc(NC(=O)N[C@H]2C[C@@H](c3nc(-c4ccc(F)cc4)no3)N(C)C2)cc1 | i
Cc1ccc(NC(=O)C2CCN(S(=O)(=O)c3ccc4[nH]c5c(c4c3)CCCCC5)CC2)cc1 | 11.2µM*
CCN1c2cc(C(=O)NCc3ccc(F)cc3)ccc2C(=O)N2CCCCCC21 (stereo not drawn) | i
O=C(NCc1ccc2c(c1)OCO2)c1nc(-c2cc(Cl)cc(Cl)c2)c2ccccn12 | -26.3%
Cc1cnc(CCNC(=O)Nc2ccc3c(c2)OCCO3)n1Cc1ccc(F)cc1 | -5.8%
Cc1ccc2oc3c(c(=O)c2c1)C(c1ccc(O)cc1)N(CCCN(C)C)C3=O (stereo not drawn) | 27.0%
Cc1cc(F)ccc1NC(=O)c1csc2c1CCC(C)C2 (stereo not drawn) | 4.47µM*
Cc1ccc(CNC(=O)CN(c2ccc(C(C)C)cc2)S(=O)(=O)c2c(C)n[nH]c2C)cc1 | -9.3%
COc1ccc(OC)c(NC(=O)CCc2c(C)nc3c(-c4ccccc4)c(C)nn3c2C)c1 | -22.4%

Screens from PubChem.
